About 290 (0.081%) of roughly 360,000 compounds were called active. A call without a number means that no potency is given here. Calls follow the shape of the dose curve; as a rule, active = well fitted activation curve with a large enough effect; inconclusive = small, poorly fitted or top-dose-only effect; inactive = no such curve, though single readings can be large or run the other way. This excerpt belongs to a sample that is enriched for actives.
The compounds below were run against Rap guanine nucleotide exchange factor 4 (Homo sapiens) (UniProt Q8WZA2) (assay: qHTS for Agonist of cAMP-regulated guanine nucleotide exchange factor 4 (EPAC2): primary screen). Conditions: biochemical qHTS; Potency: EPAC2 activation; series mostly up to 154 µM.
Chain of Rap guanine nucleotide exchange factor 4 (Homo sapiens) (Q8WZA2 whole entry, looked up): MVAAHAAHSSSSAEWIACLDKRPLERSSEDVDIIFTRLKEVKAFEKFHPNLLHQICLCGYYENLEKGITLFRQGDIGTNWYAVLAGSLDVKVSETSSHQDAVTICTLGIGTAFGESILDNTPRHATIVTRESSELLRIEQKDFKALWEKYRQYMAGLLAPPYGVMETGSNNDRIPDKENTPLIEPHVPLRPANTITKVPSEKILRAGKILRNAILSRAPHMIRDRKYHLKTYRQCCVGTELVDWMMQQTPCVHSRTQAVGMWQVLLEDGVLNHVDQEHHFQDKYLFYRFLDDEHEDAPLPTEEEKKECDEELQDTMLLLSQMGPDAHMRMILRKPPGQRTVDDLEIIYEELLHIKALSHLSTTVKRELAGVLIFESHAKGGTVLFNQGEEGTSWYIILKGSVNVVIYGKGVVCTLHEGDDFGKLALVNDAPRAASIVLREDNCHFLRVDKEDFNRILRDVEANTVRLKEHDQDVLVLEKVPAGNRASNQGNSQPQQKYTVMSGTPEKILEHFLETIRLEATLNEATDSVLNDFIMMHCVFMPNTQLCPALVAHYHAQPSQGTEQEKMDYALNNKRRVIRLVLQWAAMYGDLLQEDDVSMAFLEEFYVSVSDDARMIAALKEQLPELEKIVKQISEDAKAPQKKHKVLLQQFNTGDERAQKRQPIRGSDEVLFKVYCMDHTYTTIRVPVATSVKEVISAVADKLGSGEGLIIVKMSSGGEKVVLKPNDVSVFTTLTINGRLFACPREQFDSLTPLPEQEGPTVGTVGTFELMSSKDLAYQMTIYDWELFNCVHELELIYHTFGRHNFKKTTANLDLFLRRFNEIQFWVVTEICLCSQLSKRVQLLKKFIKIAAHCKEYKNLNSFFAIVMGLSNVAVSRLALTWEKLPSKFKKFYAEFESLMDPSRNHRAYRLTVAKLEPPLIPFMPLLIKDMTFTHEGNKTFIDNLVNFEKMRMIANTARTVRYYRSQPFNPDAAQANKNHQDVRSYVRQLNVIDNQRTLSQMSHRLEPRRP
Text: In multi-cellular eukaryotic organisms, the effects of cAMP are transduced by two ubiquitously-expressed intracellular cAMP receptors, the classic protein kinase A/cAMP-dependent protein kinase (PKA/cAPK) and the more recently discovered exchange protein directly activated by cAMP/cAMP-regulated guanine nucleotide exchange factor (EPAC/cAMP-GEF). Both PKA and EPAC are ubiquitously expressed in all tissues, and an increase in intracellular cAMP levels will lead to the activation of both PKA and EPAC. Therefore, careful dissections of the individual role and relative contribution of EPAC and PKA within the overall cAMP signaling in various model systems are critical for further elucidating the mechanism of cAMP signaling. To date no EPAC-specific antagonists and agonist, as well as isoform-specific agonists have been reported, and developing EPAC-specific pharmacological probes to determine the physiological functions that EPAC play in the overall cAMP-mediated signaling remains a major challenge within the research field. Furthermore, identified regulators of EPAC may lead to new mechanism-based therapeutic strategies specifically targeting the EPAC / cAMP-signaling components as EPAC has been implicated to play important roles in major human pathological conditions such as diabetes, heart disease, and cancer.
This qHTS will be used to screen the Molecular Libraries Small Molecule Repository (MLSMR) as a concentration-titration series using the NCGC unique quantitative screening (qHTS) platform to find activators for EPAC2. In addition, this assay will also be used as a counterscreen for the EPAC1 qHTS. This fluorescent based assay is developed and validated for EPAC2 that measures exchange using EPAC effector Rap1 complex with BODIPY-GDP, a GDP analog with a tethered fluorophores. Activators are identified by monitoring the change in fluorescence signal as the exchanged free BODIPY-GDP has a reduced fluorescence compared to Rap1-bound BODIPY-GDP. […] in signal (activation) is the desired outcome for the EPAC2 agonist while no activity in this assay is desired for the EPAC1 agonist counterscreen.
[1] de Rooij, J., Zwartkruis, F. J., Verheijen, M. H., Cool, R. H., Nijman, S. M., Wittinghofer, A., and Bos, J.L. (1998) Nature 396, 474-477
[2] Kawasaki, H., Springett, G. M., Mochizuki, N., Toki, S., Nakaya, M., Matsuda, M., Housman, D. E., and Graybiel, A. M. (1998) Science 282, 2275-2279
NIH Chemical Genomics Center [NCGC]
NIH Molecular Libraries Probe Centers Network [MLPCN]
Assay Submitter (PI): Xiaodong Cheng, The University of Texas, Medical Branch
Briefly, three uL of reagents (100 nM EPAC2, 250 nM RAP1B-BODIPY-GDP, 50 uM GDP) were dispensed into a 1536-well Greiner black solid-bottom medium binding assay plate. Controls and test compounds (23 nL) were transferred to the plate via a Kalypsys pin tool equipped with a 1536-pin array. The plates were centrifuged at 1,000 rpm for 15 seconds followed by 5 minute incubation at room temperature. The assay plates were read at 5 minute intervals for 30 minutes in the ViewLux plate reader using 480nm excitation and 540nm emission filters. The results were normalized to the agonist positive control of 6.5 mM cAMP.
Also: nearly all actives have a fitted effect of over 50% in size.
Potency is read from the fitted curve at half-maximal effect.

| Compound | Potency |
| --- | --- |
| CC(=O)c1ccc(OC(NC(=O)Cc2ccccc2)C(Cl)(Cl)Cl)cc1 (stereo not given) | inactive |
| CSC1=NP(=S)(SC)N(C)c2nc3n(c21)CCC3 (stereo not given) | inactive |
| CC1C(=O)OC2CCN3CC=C(COC(=O)C(C)(O)C1(C)O)C23 (stereo not given) | inactive |
| CCc1nc2ccccc2c(=O)n1-c1cccc(OC)c1 | inactive |
| COc1cccc(N2C(=O)NC(=O)/C(=C\c3cn(C)c4ccccc34)C2=O)c1 | 100 µM (active) |
